# Test results taken from PubChem BioAssay (NCATS).
# For some of these results: Entries with a potency or affinity are not part of this list. Some structures have more than one record in an assay (separate samples or runs), and their calls can disagree. Activity calls are given as the source filed them. How the calls were made is not given here.
# Tests used:
# [1] = Ebola virus entry assay, blue channel fluorescence
# [2] = Ebola virus entry assay, ratio channel
# [3] = Ebola virus entry assay, green channel fluorescence
# [4] = Ebola virus entry assay, reporter ratio channel; AC50: Channel type: primary unless noted; outcome: Channel type: primary unless noted
# [5] = Ebola virus entry assay, blue channel (ratio component)
structure (smiles),measurement,setting,value
Cn1ccc2cc3c(cc21)CCN3C(=O)Nc1cccnc1,outcome,[1],inactive
same,outcome,[2],inactive
same,outcome,[3],inactive
same,outcome,[4],inactive
same,outcome,[5],inactive
CC(=O)SC[C@@H](C)C(=O)N1CCC[C@H]1C(=O)N[C@@H](Cc1ccccc1)C(=O)O,outcome,[1],inactive
same,outcome,[2],inactive
same,outcome,[3],inactive
same,outcome,[4],inactive
same,outcome,[5],inactive
N#CC(C#N)=Cc1ccc(O)c(O)c1,outcome,[1],inactive
same,outcome,[2],inactive
same,outcome,[3],inactive
same,outcome,[4],inactive
same,outcome,[5],inactive
Cc1cc2c(C(C)C)c(O)c(O)c(C=O)c2c(O)c1-c1c(C)cc2c(C(C)C)c(O)c(O)c(C=O)c2c1O,AC50,[1],39.8 µM (active)
same,outcome,[2],inactive
same,AC50,[4],39.8 µM (active)
NC(=Nc1ccccc1)Nc1ccccc1,AC50,[1],3.16 µM (active)
same,outcome,[2],inactive
same,AC50,[4],31.6 µM (active)
same,outcome,[4],inactive
COc1ccc(C(=O)c2c(C)n(CCN3CCOCC3)c3ccccc23)cc1,AC50,[1],39.8 µM (active)
same,outcome,[2],inactive
same,AC50,[4],35.5 µM (active)
OC1(c2ccc(Cl)c(C(F)(F)F)c2)CCN(CCCC(c2ccc(F)cc2)c2ccc(F)cc2)CC1,AC50,[1],5.01 µM (active)
same,AC50,[2],2.82 µM (active)
same,AC50,[4],2.82 µM (active)
CCCN1CCC[C@@H]2Cc3nc(N)ncc3C[C@H]21,AC50,[1],39.8 µM (active)
same,outcome,[2],inactive
same,AC50,[4],39.8 µM (active)
COC(=O)Nc1nc2ccc(C(=O)C3CC3)cc2[nH]1,AC50,[1],8.91 µM (active)
same,AC50,[2],7.94 µM (active)
same,AC50,[4],7.94 µM (active)
Cc1cc(OCCOCC[N+](C)(C)Cc2ccccc2)ccc1C(C)(C)CC(C)(C)C,AC50,[1],8.91 µM (active)
same,AC50,[2],3.98 µM (active)
same,AC50,[4],3.98 µM (active)
C[C@H]1O[C@@H](O[C@H]2[C@@H](O)C[C@H](O[C@H]3[C@@H](O)C[C@H](O[C@H]4CC[C@@]5(C)[C@H](CC[C@@H]6[C@@H]5CC[C@]5(C)[C@@H](C7=CC(=O)OC7)CC[C@]65O)C4)O[C@@H]3C)O[C@@H]2C)C[C@H](O)[C@@H]1O,AC50,[1],1.41 µM (active)
same,AC50,[2],0.708 µM (active)
same,AC50,[4],0.708 µM (active)
CCCCCCCCCCCCCC[N+](C)(C)Cc1ccccc1,AC50,[1],39.8 µM (active)
same,AC50,[2],25.1 µM (active)
same,AC50,[4],25.1 µM (active)
Fc1ccc(C(OCCN2CCN(CCCc3ccccc3)CC2)c2ccc(F)cc2)cc1,AC50,[1],3.98 µM (active)
same,AC50,[2],2.82 µM (active)
same,AC50,[4],2.82 µM (active)
Cc1ccc2c(c1)C1CN(C)CCC1N2 (stereo not given),AC50,[1],17.8 µM (active)
same,AC50,[2],10 µM (active)
same,AC50,[4],10 µM (active)
Cc1cccc(C)c1NC(=O)CN1CCN(CCCC(c2ccc(F)cc2)c2ccc(F)cc2)CC1,AC50,[1],3.16 µM (active)
same,AC50,[2],3.16 µM (active)
same,AC50,[4],3.16 µM (active)
CCCCC(CC)CN=C(N)NC(N)=NCCCCCCN=C(N)NC(N)=NCC(CC)CCCC (stereo not given),AC50,[1],11.2 µM (active)
same,outcome,[2],inactive
same,outcome,[4],inactive
COc1cc(Nc2c(C#N)cnc3cc(OCCCN4CCN(C)CC4)c(OC)cc23)c(Cl)cc1Cl,AC50,[1],2.82 µM (active)
same,AC50,[2],1.41 µM (active)
same,AC50,[4],1.41 µM (active)
c1ccc2c(c1)Nc1ccccc1S2,outcome,[1],inactive
same,outcome,[2],inactive
same,outcome,[4],inactive
O=c1c(O)c(-c2ccc(O)c(O)c2)oc2cc(O)cc(O)c12,outcome,[1],inactive
same,outcome,[3],inactive
same,outcome,[5],inactive
CC(C)C[C@H](NC(=O)[C@H](CCc1ccccc1)NC(=O)CN1CCOCC1)C(=O)N[C@@H](Cc1ccccc1)C(=O)N[C@@H](CC(C)C)C(=O)[C@@]1(C)CO1,AC50,[1],0.316 µM (active)
same,AC50,[2],0.708 µM (active)
same,AC50,[4],0.708 µM (active)
CC1=C(/C=C/C(C)=C/C=C/C(C)=C/C(=O)Nc2ccc(O)cc2)C(C)(C)CCC1,AC50,[1],39.8 µM (active)
same,outcome,[2],inactive
same,AC50,[4],39.8 µM (active)
